Unmarked numbers belong to inactive results. Results filed as inconclusive are left out. A call without a number means that no potency is given here. The source made the active and inactive calls. Unless noted, calls come from the whole dose curve; as a rule, active = well fitted curve in the direction sought with a large enough effect in the repeat runs; inconclusive = weak or mixed curves; inactive = no such curve, though single readings can be large; an effect the other way counts as inactive or inconclusive. Non-standard residues stand in square brackets, D forms with d. Residues, ends and D or L forms follow the SMILES beside them. *: point of attachment. Sta = CC(C)C[C@H](N)[C@@H](O)CC(=O)O; Isovaleryl = CC(C)CC(=O)*
What was measured:
[1] = qHTS assay for small molecule agonists of the p53 signaling pathway (AID 651631; calls by dose curve; note: nearly all actives have a fitted effect of over 15% in size)
Outline: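 Quantitative high-throughput format: 4,000 p53RE-bla HCT-116 cells/well, 5 h pre-incubation, 16 h compound exposure at 37 °C, 2 h room-temperature substrate step, fluorescence intensity measured.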

[2] = qHTS assay for small molecules that induce genotoxicity in human embryonic kidney cells expressing luciferase-tagged ATAD5 (AID 651632); note: nearly all actives have a fitted effect of over 15% in size
Outline: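 DMSO vehicle served as the control. HEK293T reporter cells, 16 hr at 37C, then 30 min Amplite at room temperature; ATAD5 induction is measured as luciferase activity.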

[3] = qHTS assay for small molecule agonists of the p53 signaling pathway - cell viability (AID 651633; calls by dose curve;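 note: p53RE-bla HCT reporter cells with a stable beta-lactamase p53 reporter; series mostly up to about 83 µM; nearly all actives have a fitted effect of over 30% in size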)
Outline: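 Viability counter-read: CellTiter-Glo luminescence (30 min, room temperature) in the same p53RE-bla plates. These plates had been exposed to compounds for 16 h at 37 C.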

[4] = qHTS assay for small molecules that induce genotoxicity in human embryonic kidney cells expressing luciferase-tagged ATAD5 - cell viability (AID 651634; calls by dose curve; note: nearly all actives have a fitted effect of over 25% in size)
Outline: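 Here HEK293T cells with the ATAD5 luciferase reporter are incubated with test compounds for 15.5 hr, and cytotoxicity is then gauged by measuring protease activity in live cells using fluorescence.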

[5] = qHTS assay for small molecule disruptors of the mitochondrial membrane potential - cell viability (AID 720634; calls by dose curve;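 note: human HepG2 liver cancer cells; series mostly up to about 83 µM; nearly all actives have a fitted effect of over 20% in size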)
Outline: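 Viability of HepG2 cells is scored from ATP content by luminescence; cells are exposed to compound for 1 hr at 37 C and 5% CO2, then dosed with m-MPI dye before the CellTiter-Glo reagent.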

[6] = qHTS assay for small molecule disruptors of the mitochondrial membrane potential (AID 720635); note: potency is the fitted concentration of half-maximal effect
Outline: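 Mitochondrial membrane potential tracked with Mito-MPS dye, red aggregates (ex 540/em 590 nm) against green monomers (ex 490/em 535 nm). Compound treatment 1 hr at 37C, dye 30 min in HepG2.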

[7] = qHTS assay to test for compound auto fluorescence at 590 nm (red) in HepG2 cells (AID 720674)
Outline: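 We screened compounds on adherent HepG2 cells, incubating them for an hour at 37 C in 5% CO2 before reading emission at 590 nm under 540 nm excitation; values reflect equivalence to Rose Bengal sodium fluorescence.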

[8] = qHTS assay to test for compound auto fluorescence at 535 nm (green) in HepG2 cells (AID 720675)
[9] = qHTS assay to test for compound auto fluorescence at 460 nm (blue) in HEK293 cells (AID 720678)
Outline: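 Auto fluorescence in the blue band was quantified as triamterene equivalency. HEK293 cells were seeded at 2,000/well, dosed after a 4-5 hr attachment, and kept overnight at 37C before the 405/460 nm reading.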

[10] = qHTS assay to test for compound auto fluorescence at 590 nm (red) in HEK293 cells (AID 720679)
Outline: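 Autofluorescence equivalency to Rose Bengal sodium, 540/590nm, in HEK293 cells exposed overnight to 23 nL compound per well.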

[11] = qHTS assay to test for compound auto fluorescence at 535 nm (green) in HEK293 cells (AID 720680)
[12] = qHTS assay to test for compound auto fluorescence at 535 nm (green) in HEK293 cell free culture (AID 720682)
Outline: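 Measurement is a direct plate read of green fluorescence (485 nm in, 535 nm out) after compound addition to serum-supplemented DMEM lacking cells, with fluorescein used to express intensities.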

[13] = qHTS assay to test for compound auto fluorescence at 590 nm (red) in HEK293 cell free culture (AID 720683)
Outline: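 Red-channel autofluorescence of compounds in culture medium (DMEM, 10% FBS), no cells, measured at 540/590 nm. Rose Bengal sodium is the reference fluorophore for equivalence.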

[14] = qHTS assay to test for compound auto fluorescence at 590 nm (red) in HepG2 cell free culture (AID 720684)
Outline: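 Cell-free; medium MEM + 10% FBS; compound or DMSO added by pintool; read Ex 540/Em 590 nm; Rose Bengal sodium as red reference fluorophore.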

[15] = qHTS assay to test for compound auto fluorescence at 460 nm (blue) in HepG2 cell free culture (AID 720685)
Outline: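 Cell-free plates of MEM plus 10% FBS received 23 nL compound or DMSO vehicle; blue-channel (405/460 nm) intensity scored against triamterene as reference fluorophore.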

[16] = qHTS assay to test for compound auto fluorescence at 535 nm (green) in HepG2 cell free culture (AID 720686)
[17] = qHTS assay to test for compound auto fluorescence at 460 nm (blue) in HepG2 cells (AID 720687)
Outline: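 Blue-channel autofluorescence (Ex/Em 405/460 nm, triamterene-equivalent) was measured after 1 hr compound exposure at 37 C, 5% CO2. Cells were HepG2, plated overnight at 37 C in MEM plus 10% FBS.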

[18] = qHTS assay to test for compound auto fluorescence at 460 nm (blue) in HEK293 cell free culture (AID 720681)
Outline: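 Blue fluorescence (Ex 405/Em 460 nm, triamterene-equivalent) was read immediately after pin transfer of compound or DMSO into medium (DMEM, 10% FBS) without cells.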

[19] = molecular target: Glucocorticoid receptor (Homo sapiens) (UniProt P04150); assay: qHTS assay to identify small molecule agonists of the glucocorticoid receptor (GR) signaling pathway (AID 720691; active = well fitted activation curve with a large enough effect in the signal ratio in the repeat runs, not every such curve was filed as active; the % refers to the signal ratio)
Outline: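 Compounds in DMSO, alongside positive controls, were added to GR-bla HeLa reporter cells and incubated 18 h at 37 C; GRE-driven beta-lactamase was detected by fluorescence after 2 h with FRET substrate at room temperature.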

[20] = molecular target: Glucocorticoid receptor (Homo sapiens) (UniProt P04150); assay: qHTS assay to identify small molecule antagonists of the glucocorticoid receptor (GR) signaling pathway (AID 720692; active = well fitted inhibition curve with a large enough effect in the signal ratio in the repeat runs, not every such curve was filed as active; the % refers to the signal ratio)
Outline: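 In a 1536-well cell format, compounds were added 4 h after seeding GR-bla HeLa cells, together with dexamethasone at 5 nM final; reporter activity was measured by FRET-substrate fluorescence following 18 h at 37 C.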

Chain of Glucocorticoid receptor (Homo sapiens) (P04150 whole entry, looked up): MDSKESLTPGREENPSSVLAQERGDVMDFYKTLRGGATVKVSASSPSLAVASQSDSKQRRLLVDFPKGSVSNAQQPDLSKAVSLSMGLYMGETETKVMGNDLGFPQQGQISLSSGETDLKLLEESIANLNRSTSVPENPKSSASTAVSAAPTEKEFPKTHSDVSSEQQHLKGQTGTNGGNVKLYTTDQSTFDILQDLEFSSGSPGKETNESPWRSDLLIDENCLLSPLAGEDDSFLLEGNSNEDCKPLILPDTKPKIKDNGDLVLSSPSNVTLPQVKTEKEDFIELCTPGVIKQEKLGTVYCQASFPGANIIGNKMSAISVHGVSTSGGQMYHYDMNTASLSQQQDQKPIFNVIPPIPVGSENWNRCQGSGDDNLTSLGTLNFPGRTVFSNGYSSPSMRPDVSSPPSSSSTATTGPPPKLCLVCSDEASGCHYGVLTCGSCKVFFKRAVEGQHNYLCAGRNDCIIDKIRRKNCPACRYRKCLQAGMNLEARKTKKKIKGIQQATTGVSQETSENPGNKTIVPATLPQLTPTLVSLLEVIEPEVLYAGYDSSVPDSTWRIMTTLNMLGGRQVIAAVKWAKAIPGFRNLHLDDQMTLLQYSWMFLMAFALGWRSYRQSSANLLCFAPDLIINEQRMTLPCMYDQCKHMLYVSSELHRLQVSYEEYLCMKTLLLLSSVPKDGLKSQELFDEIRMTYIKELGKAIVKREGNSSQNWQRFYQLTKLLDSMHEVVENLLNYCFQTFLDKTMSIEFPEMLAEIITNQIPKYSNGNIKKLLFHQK

CCCCN(CCCC)CCCCCCN(CCCC)CCCC
Potency [1]: inactive | Potency [2]: inactive | outcome [3]: inactive | outcome [4]: inactive | outcome [5]: inactive | Potency [6]: inactive | outcome [7]: inactive | outcome [8]: inactive | outcome [9]: inactive | outcome [10]: inactive | outcome [11]: inactive | outcome [12]: inactive | outcome [13]: inactive | outcome [14]: inactive | outcome [15]: inactive | outcome [16]: inactive | outcome [17]: inactive

CCCCS
Potency [1]: inactive | Potency [2]: inactive | outcome [3]: inactive | outcome [4]: inactive | outcome [5]: inactive | Potency [6]: inactive | outcome [7]: inactive | outcome [8]: inactive | outcome [9]: inactive | outcome [10]: inactive | outcome [11]: inactive | outcome [18]: inactive | outcome [12]: inactive | outcome [13]: inactive | outcome [14]: inactive | outcome [15]: inactive | outcome [16]: inactive | outcome [17]: inactive | Potency [19]: inactive | outcome [20]: inactive

CCO/C=C1\N=C(c2ccccc2)OC1=O
Potency [1]: inactive | Potency [2]: inactive | outcome [3]: inactive | outcome [4]: inactive | outcome [5]: inactive | Potency [6]: inactive | outcome [7]: inactive | outcome [8]: inactive | outcome [9]: inactive | outcome [10]: inactive | outcome [11]: inactive | outcome [18]: inactive | outcome [12]: inactive | outcome [13]: inactive | outcome [14]: inactive | outcome [15]: inactive | outcome [16]: inactive | outcome [17]: inactive | Potency [19]: inactive

COC(=O)c1c(C)cc(O)c(C)c1O
Potency [1]: inactive | Potency [2]: inactive | outcome [3]: inactive | outcome [4]: inactive | outcome [5]: inactive | Potency [6]: 12.2 µM (active) | outcome [7]: inactive | outcome [8]: inactive | outcome [9]: inactive | outcome [10]: inactive | outcome [11]: inactive | outcome [18]: inactive | outcome [12]: inactive | outcome [13]: inactive | outcome [14]: inactive | outcome [15]: inactive | outcome [16]: inactive | outcome [17]: inactive

COCCCOc1cc(C[C@@H](C[C@H](N)[C@@H](O)C[C@H](C(=O)NCC(C)(C)C(N)=O)C(C)C)C(C)C)ccc1OC
Potency [1]: inactive | Potency [2]: inactive | outcome [3]: inactive | outcome [4]: inactive | outcome [5]: inactive | Potency [6]: inactive | outcome [7]: inactive | outcome [8]: inactive | outcome [11]: inactive | outcome [18]: inactive | outcome [12]: inactive | outcome [13]: inactive | outcome [14]: inactive | outcome [15]: inactive | outcome [16]: inactive | outcome [17]: inactive | Potency [19]: inactive | outcome [20]: inactive

Cc1ccc(N)nc1
Potency [1]: inactive | Potency [2]: inactive | outcome [3]: inactive | outcome [4]: inactive | outcome [5]: inactive | Potency [6]: inactive | outcome [7]: inactive | outcome [8]: inactive | outcome [9]: inactive | outcome [10]: inactive | outcome [11]: inactive | outcome [12]: inactive | outcome [13]: inactive | outcome [14]: inactive | outcome [15]: inactive | outcome [16]: inactive | outcome [17]: inactive

CC(C)CC(=O)N[C@H](C(=O)N[C@H](C(=O)N[C@@H](CC(C)C)[C@@H](O)CC(=O)N[C@@H](C)C(=O)N[C@@H](CC(C)C)[C@@H](O)CC(=O)O)C(C)C)C(C)C (Isovaleryl-VV[Sta]A[Sta]-OH)
Potency [1]: inactive | Potency [2]: inactive | outcome [3]: inactive | outcome [4]: inactive | outcome [5]: inactive | Potency [6]: inactive | outcome [7]: inactive | outcome [8]: inactive | outcome [9]: inactive | outcome [10]: inactive | outcome [11]: inactive | outcome [18]: inactive | outcome [12]: inactive | outcome [13]: inactive | outcome [14]: inactive | outcome [15]: inactive | outcome [16]: inactive | outcome [17]: inactive

CCCC(C)C(O)CC (stereo unspecified)
Potency [1]: inactive | Potency [2]: inactive | outcome [3]: inactive | outcome [4]: inactive | outcome [5]: inactive | Potency [6]: inactive | outcome [7]: inactive | outcome [8]: inactive | outcome [9]: inactive | outcome [11]: inactive | outcome [18]: inactive | outcome [12]: inactive | outcome [13]: inactive | outcome [14]: inactive | outcome [15]: inactive | outcome [16]: inactive | outcome [17]: inactive | Potency [19]: inactive | outcome [20]: inactive

CC(C)CC(O)Cc1ccccc1 (stereo unspecified)
Potency [1]: inactive | Potency [2]: inactive | outcome [3]: inactive | outcome [4]: inactive | outcome [5]: inactive | Potency [6]: inactive | outcome [7]: inactive | outcome [8]: inactive | outcome [9]: inactive | outcome [10]: inactive | outcome [11]: inactive | outcome [18]: inactive | outcome [12]: inactive | outcome [13]: inactive | outcome [14]: inactive | outcome [15]: inactive | outcome [16]: inactive | outcome [17]: inactive | Potency [19]: inactive

O=C(O)COc1ccc2ccccc2c1
Potency [1]: inactive | Potency [2]: inactive | outcome [3]: inactive | outcome [4]: inactive | outcome [5]: inactive | Potency [6]: inactive | outcome [7]: inactive | outcome [8]: inactive | outcome [9]: inactive | outcome [10]: inactive | outcome [11]: inactive | outcome [18]: inactive | outcome [12]: inactive | outcome [13]: inactive | outcome [14]: inactive | outcome [15]: inactive | outcome [16]: inactive | outcome [17]: inactive | Potency [19]: inactive | outcome [20]: inactive

C=CCOC(=O)CCCCCCCC
Potency [1]: inactive | Potency [2]: inactive | outcome [3]: inactive | outcome [4]: inactive | outcome [5]: inactive | Potency [6]: inactive | outcome [7]: inactive | outcome [8]: inactive | outcome [9]: inactive | outcome [10]: inactive | outcome [11]: inactive | outcome [18]: inactive | outcome [12]: inactive | outcome [13]: inactive | outcome [14]: inactive | outcome [15]: inactive | outcome [16]: inactive | outcome [17]: inactive

COc1ccc(Cl)cc1C
Potency [1]: inactive | Potency [2]: inactive | outcome [3]: inactive | outcome [4]: inactive | outcome [5]: inactive | Potency [6]: inactive | outcome [7]: inactive | outcome [8]: inactive | outcome [9]: inactive | outcome [10]: inactive | outcome [11]: inactive | outcome [12]: inactive | outcome [13]: inactive | outcome [14]: inactive | outcome [15]: inactive | outcome [16]: inactive | outcome [17]: inactive | Potency [19]: inactive | outcome [20]: inactive

C=C(C)C(=O)OCCOC1CC2CC1C1C=CCC21 (stereo unspecified)
Potency [1]: inactive | Potency [2]: inactive | outcome [3]: inactive | outcome [4]: inactive | outcome [5]: inactive | outcome [7]: inactive | outcome [8]: inactive | outcome [9]: inactive | outcome [10]: inactive | outcome [11]: inactive | outcome [18]: inactive | outcome [12]: inactive | outcome [13]: inactive | outcome [14]: inactive | outcome [15]: inactive | outcome [16]: inactive | outcome [17]: inactive

C=C(C)C(=O)OCCCC
Potency [1]: inactive | Potency [2]: inactive | outcome [3]: inactive | outcome [4]: inactive | outcome [5]: inactive | outcome [7]: inactive | outcome [8]: inactive | outcome [9]: inactive | outcome [10]: inactive | outcome [11]: inactive | outcome [18]: inactive | outcome [12]: inactive | outcome [13]: inactive | outcome [14]: inactive | outcome [15]: inactive | outcome [16]: inactive | outcome [17]: inactive
